Unmarked numbers belong to inactive results.
Key:
Conditions in all cases: 60 µM; 5 days; temperature: 20 °C
[1] = system: Meloidogyne hapla J2; experiment: proportion of mobile M. hapla J2 relative to DMSO control (fraction of DMSO control); higher = more viable, less nematicidal, active = 0.7 or less
Method in brief: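 About 25 M. hapla J2 were added per 96-well well in distilled water, and compound was pinned to 60 µM final (0.6% v/v DMSO). Sealed plates were shaken at 200 rpm for 5 days at 20 °C, then 2 µL 1 M NaOH was added before microscopic mobility scoring. Mobility was divided by the mean of eight DMSO wells on the same plate, and two biological replicates were averaged.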

[2] = system: Ditylenchus dipsaci; experiment: proportion of mobile D. dipsaci (mixed stage) relative to DMSO control (fraction of DMSO control); higher = more viable, less nematicidal, active = 0.86 or less; extreme values may be limits of the assay
Method in brief: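 D. dipsaci were grown on pea plants in Gamborg B-5 agar and extracted through a filter funnel into water, and about 20 worms were added per 96-well well in distilled water. Compound was pinned to 60 µM final (0.6% v/v DMSO), and sealed plates were shaken at 200 rpm for 5 days at 20 °C. After 2 µL 1 M NaOH was added, mobile worms were scored microscopically. Mobility was expressed relative to DMSO controls and averaged over two biological replicates.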

[3] = system: Caenorhabditis elegans dauer (daf-2(e1370)); experiment: proportion of mobile C. elegans dauer larvae relative to DMSO control (fraction of DMSO control); higher = more viable, less nematicidal, active = 0.63 or less; extreme values may be limits of the assay
Method in brief: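 The proportion of mobile worms, relative to DMSO wells, was scored by dissection microscope and averaged over two biological replicates. Worms were C. elegans dauers, about 20 per well in liquid NGM in 96-well plates, generated from synchronized larvae on MYOB plates with E. coli OP50 at 25 °C for 48 h. They were treated with compound pinned to 60 µM final (0.6% v/v DMSO) and kept in sealed plates shaken at 200 rpm for 5 days at 20 °C.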

Compound	proportion of mobile M. hapla J2 [1]	proportion of mobile D. dipsaci [2]	proportion of mobile C. elegans dauer larvae [3]
O=C(NCc1cccnc1)c1ccccc1-c1nc(-c2ccccc2Cl)no1	0.771	1	
Cc1ccc(-c2nc(-c3ccccc3)no2)cc1C	0.884	1	
Brc1ccc(-c2nc(-c3ccccc3)no2)cc1	1	1	
Clc1ccc(-c2nnc(SCc3ccccc3)o2)c(Cl)c1	0.957	1	
COc1ccc(-c2noc(-c3ccc(C)c(Cl)c3)n2)cc1	0.986	1	
Cc1ccccc1-c1nnc(SCc2ccccc2Cl)o1	0.863	1	
COc1cccc(-c2noc(COc3ccc(Cl)cc3)n2)c1	0.993	1	
CC(=O)c1cccc(NC(=O)CSc2nnc(-c3ccccc3)o2)c1		1	1
c1cncc(-c2noc(COc3cccc4ccccc34)n2)c1	0.991	1	
O=C(Nc1ccc(-c2noc(COc3ccccc3Cl)n2)cc1)c1ccccn1	1.02	1	
Cc1csc(NC(=O)CSc2nnc(-c3cccc(Cl)c3)o2)n1	1.05	1	
Cc1ccc(-c2noc(-c3ccc4c(c3)OCCO4)n2)cc1	1	1	
CCn1c(SCc2nc(-c3ccccc3)no2)nc2ccccc21		1	1
COc1ccc(-c2noc(-c3ccc(Br)cc3)n2)cc1	1.04	1	
CCC(=O)Nc1ccccc1-c1nc(-c2ccncc2)no1	0.938	1	
CCOc1ccc(-c2nc(-c3ccc(C)cc3)no2)cc1	0.966	1	
Fc1ccc(-c2nc(-c3cccc(C(F)(F)F)c3)no2)cc1	0.939	1	
Cc1ccc(-c2nc(-c3ccccc3)no2)cc1	1.04	1	
COc1ccc(-c2noc(-c3ccccc3Cl)n2)cc1	0.885	1	
COc1nc(C)ccc1-c1noc(-c2ccccc2Br)n1	0.917	1	

Compound	proportion of mobile M. hapla J2 [1]	proportion of mobile D. dipsaci [2]	proportion of mobile C. elegans dauer larvae [3]
CCOC(=O)c1sc(NC(=O)CSc2nnc(-c3ccc(Cl)cc3)o2)c(C#N)c1C		1	1
Cc1cc(Br)ccc1OCc1nc(-c2cccnc2)no1	1.05	1	
CCc1ccc(OCc2nc(-c3ccccn3)no2)cc1	0.966	1	
CCOc1nc(-c2ccccc2)ccc1-c1noc(CC)n1	0.998	1	
Cc1csc(NC(=O)CSc2nnc(-c3ccccc3Cl)o2)n1	0.849	1	
COc1ccc(Cl)cc1-c1nc(-c2ccc3c(c2)OCO3)no1	0.957	1	
O=C(CSc1nnc(-c2ccccc2Cl)o1)Nc1nccs1	0.992	1	
CCOc1nc(-c2ccccc2)ccc1-c1noc(-c2cccc(OC)c2)n1	0.759	1	
CC(Sc1nnc(-c2cccnc2)o1)C(=O)c1ccccc1 (stereo not given)	1.03	1	
COc1cccc(-c2nc(-c3ccc(F)cc3)no2)c1	0.862	1	
COc1ccc(C(=O)CSc2nnc(-c3cccc(Br)c3)o2)cc1	1.04	1	
c1cc(-c2noc(C34CC5CC(CC(C5)C3)C4)n2)ccn1		1	1
O=C(CSc1nnc(-c2ccccc2)o1)OCc1ccccc1	0.999	1	
COc1ccc(-c2noc(COc3ccc(Cl)cc3Cl)n2)cc1	0.874	1	
Cc1nnc(CSc2nnc(-c3ccc(Cl)cc3)o2)o1	0.926	1	
COc1ccc(-c2noc(COc3ccccc3C)n2)cc1	1.03	1	
CCOc1nc(-c2ccc(C)cc2)ccc1-c1noc(-c2ccc(F)cc2)n1	0.829	1	
O=C(Nc1ccccc1-c1nc(-c2cccnc2)no1)c1ccccc1Cl	0.983	1	
CC(C)(Oc1ccc(Cl)cc1)c1nc(-c2ccncc2)no1	0.91	1	
O=C(CSc1nnc(-c2ccco2)o1)Nc1cc(Cl)ccc1Cl	1.01	1	
